Structures can show the parent of a compound that is named as a salt. ± gives the standard deviation of the averaged measurements.

This assay deals with E. coli TESEC Mtb Alr. As to the kind of experiment: growth (OD600 after 10 h); higher = more growth (less inhibition). The note with it: compound 0.1 mM. The protocol:
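TESEC Mtb Alr E. coli, or the Alr+ wild-type control, in 384-well plates with Prestwick library compounds at 0.1 mM and 1% DMSO, across arabinose induction levels of 1E3 to 1E7 nM. Growth is read as OD600 after 10 h at 37 °C in triplicate biological replicates.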

Setting [1] is: arabinose 1000 nM, raw OD600 reference: median of DMSO wells 0.294, cell-free background 0.041.
Setting [2] is: arabinose 10000 nM, raw OD600 reference: median of DMSO wells 0.264, cell-free background 0.041.
Where [3] appears, read: arabinose 100000 nM, raw OD600 reference: median of DMSO wells 0.201, cell-free background 0.041.
Setting [4] is: arabinose 1000000 nM, raw OD600 reference: median of DMSO wells 0.193, cell-free background 0.041.
Setting [5] is: arabinose 10000000 nM, raw OD600 reference: median of DMSO wells 0.146, cell-free background 0.041.

On to `CC(=O)CC(c1ccccc1)c1c(O)c2ccccc2oc1=O` (stereo not given) [Warfarin], for which the growth was determined as 0.273 ± 0.007 under setting [1]; 0.2271 ± 0.0011 under setting [2]; 0.139 ± 0.0062 under setting [3]; 0.15 ± 0.0059 under setting [4]; 0.126 ± 0.0063 under setting [5].
Take `CC(C)[C@H]1CC[C@H](C(=O)N[C@H](Cc2ccccc2)C(=O)O)CC1` [Nateglinide]: the growth by setting is: under setting [1], 0.277 ± 0.0054; under setting [2], 0.246 ± 0.019; under setting [3], 0.169 ± 0.0079; under setting [4], 0.114 ± 0.0027; under setting [5], 0.147 ± 0.0056.
The matching figures for `CN1CCCC(CC2c3ccccc3Sc3ccccc32)C1` (stereo not given) [Metixene hydrochloride]: 0.0424 ± 0.0015, 0.0424 ± 0.00036, 0.04217 ± 0.00038, 0.04163 ± 0.00021 and 0.044 ± 0.0005.
`Clc1ccc(CSC(Cn2ccnc2)c2ccc(Cl)cc2Cl)cc1` (stereo not given) [Sulconazole nitrate]: the growth is, setting by setting: under setting [1], 0.0534 ± 0.0013; under setting [2], 0.0668 ± 0.0017; under setting [3], 0.0542 ± 0.00071; under setting [4], 0.0669 ± 0.0011; under setting [5], 0.0556 ± 0.0041.
For `CCN1CCC[C@H]1CNC(=O)c1c(OC)ccc(Br)c1OC` [Remoxipride Hydrochloride], the growth was found to be 0.304 ± 0.016 under setting [1]; 0.259 ± 0.004 under setting [2]; 0.192 ± 0.0085 under setting [3]; 0.184 ± 0.0027 under setting [4]; 0.136 ± 0.0041 under setting [5].
The matching figures for `CCOC(=O)NNc1nncc2ccccc12` [Todralazine hydrochloride]: 0.3001 ± 0.00089, 0.252 ± 0.0082, 0.246 ± 0.03, 0.181 ± 0.0025 and 0.16 ± 0.005.
The matching figures for `O=C1OC(CN2CCOCC2)CN1/N=C/c1ccc([N+](=O)[O-])o1` (stereo not given) [Furaltadone hydrochloride]: 0.0421 ± 0.002, 0.0409 ± 0.0001, 0.04173 ± 5.8e-05, 0.0404 ± 0.00046 and 0.0427 ± 0.0014.
Turning to `C#C[C@]1(O)CC[C@H]2[C@@H]3CCc4cc(OC)ccc4[C@H]3CC[C@@]21C` [Ethynylestradiol 3-methyl ether], the growth runs as follows: under setting [1], 0.279 ± 0.0063; under setting [2], 0.262 ± 0.013; under setting [3], 0.184 ± 0.015; under setting [4], 0.163 ± 0.0052; under setting [5], 0.149 ± 0.0072.

The values above are taken from the supplement of paper PMC9262897, “Low-cost anti-mycobacterial drug discovery using engineered E. coli” (Nature Communications, 2022).
